Screening data deposited in PubChem BioAssay by National Center for Advancing Translational Sciences (NCATS).
MCF10A rereplic: inducers of DNA re-replication in MCF 10A breast cells | AID 624296 | Potency, µM (highest dose often 46.1 µM), for the others: top-dose activity, positive = re-replication, most hits filed as activators | 350,000 compounds, 2.9% hits | MCF 10A DNA re-replication, Hoechst nuclear intensity, 48 h; note: % of control where 0% means no effect; nearly all actives have a fitted effect of over 50% in size
ELG1 repair inh: ELG1-dependent DNA repair inhibition; HEK293T ELG1-luciferase reporter, luminescence, 16 h; DNA damage induced by 5-fluorouridine; Potency, µM (doses to about 46.1 µM), for inactives: top-dose activity change, negative = inhibition, actives largely listed as inhibitors; 330,000 compounds, 2.3% hits; note: % is set by controls: 0 for no effect and ±100 for the full control effect; nearly all actives have a fitted effect of over 55% in size
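In this reporter screen, reduction of luminescence relative to DMSO vehicle indicated activity. Compounds and 5-fluorouridine were added together to 2,000 cells per well, incubated for 16 hr at 37 °C, then developed with ONE-Glo.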
SW480 rerep: DNA re-replication induction in SW480 cells; AID 624297; SW480 DNA re-replication, Hoechst DNA content imaging, 48 h; Potency, µM (highest dose often 46.1 µM), without a hit: at the top dose re-replication activation, actives largely listed as activators; 340,000 compounds, 1.8% hits; note: % of control where 0% means no effect; nearly all actives have a fitted effect of over 55% in size
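Image-based read-out: total Hoechst fluorescence of nuclei (405 nm excitation, 500-530 nm emission), with hits raising the fraction of high-intensity nuclei. SW480 colon cells incubated 48 hr with compounds at 37 C.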
KB-3-1 cytotox: kills parental KB-3-1 adenocarcinoma cells; KB-3-1 viability, CellTiter-Glo ATP luminescence, 72 h; Potency, µM (highest dose often 46.1 µM), actives largely listed as cytotoxic; 400,000 compounds, 1.4% hits; AID 1347075; note: % is set by controls: 0 for no effect and ±100 for the full control effect; nearly all actives have a fitted effect of over 60% in size
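Cytotoxicity in the drug-sensitive parental line KB-3-1 was scored as loss of CellTiter-Glo luminescence following 72 h incubation with compound. Values come from curve fitting of normalized concentration-response data.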
KB-V1 MDR tox: kills drug-selected multidrug resistant KB-V1 cells; KB-V1 MDR cells viability, CellTiter-Glo, 72 h; Potency, µM (top dose mostly 46.1 µM), usual class: cytotoxic; 400,000 compounds, 3.4% hits; AID 1347076; note: % is set by controls: 0 for no effect and ±100 for the full control effect; nearly all actives have a fitted effect of over 60% in size
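Potencies derive from concentration-effect curves fitted to normalized luminescence (CellTiter-Glo) of KB-V1 cells treated for 72 h at 37 degrees C in phenol-red-free DMEM containing 10% FBS.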
Starred values were filed as active, the others as inactive; i = inactive; ? = inconclusive; nt = no result shown; [ ] = remark or other dose. In the library only some 8.1% were active in any assay of this set; here they are far more common. Calls come from the whole dose curve; as a rule, active = well fitted curve in the direction sought with a large enough effect; inconclusive = small, poorly fitted or top-dose-only effect, or another doubt; inactive = no such curve, though single readings can be large; an effect the other way counts as inactive or inconclusive. Potency is the fitted concentration of half-maximal effect.

SMILES	MCF10A rereplic	ELG1 repair inh	SW480 rerep	KB-3-1 cytotox	KB-V1 MDR tox
CCOC(=O)C1CCN(C(c2ccc(OCC)cc2)c2c(O)cc(C)n(CCOC)c2=O)CC1 (stereo unspecified)	nt	nt	nt	i	i
CCC(C(=O)NC1CCCC1)N(Cc1ccc2c(c1)OCO2)C(=O)c1snc(C(N)=O)c1N (stereo unspecified)	4%	?	-2%	i	i
O=C(NCc1cccnc1)[C@@H]1CC=C[C@@H]2CCN(Cc3ccc(Cl)c(Cl)c3)C(=O)[C@@H]21	0%	nt	-10%	i	?
CC(O)CNc1nc2c(c(=O)n(C)c(=O)n2C)n1Cc1cccc(Br)c1 (stereo unspecified)	?	0%	-1%	?	15µM*
COc1ccc(N2CC(C)Cn3c2nc2c3c(=O)n(Cc3ccccc3)c(=O)n2C)c(OC)c1 (stereo unspecified)	17%	18µM*	14%	i	i
Cc1cc(C)c(CSc2ncc(-c3ccc([N+](=O)[O-])cc3)[nH]2)c(C)c1	18µM*	-17%	?	?	23µM*
Clc1ccccc1/C=N/NC1=Nc2cccc3cccc1c23	?	?	?	i	i
COc1cccc(CNCCc2c[nH]c3ccccc23)c1OCc1ccc(F)cc1	?	-18%	?	?	16µM*
S=C(Nc1cccc(Cl)c1)N(CCCN1CCCC1)Cc1cccn1Cc1ccc(Cl)cc1	?	-13%	-1%	?	12µM*
Cc1c(C(=O)O)oc2ccc(S(=O)(=O)N3CC(C)CC(C)C3)cc12 (stereo unspecified)	-6%	9%	-7%	i	i
COc1cc(Cn2c(=O)oc3ccc(C)cc32)ccc1OCCC(C)C	nt	nt	nt	i	?
O=C(Nc1ccccc1C(=O)NCC1CCCO1)c1ccc(Cl)cc1Cl (stereo unspecified)	3%	0%	1%	i	6.5µM*
COc1ccc(Br)cc1C1NC(=O)c2c(sc3c2CCN(C)C3)N1 (stereo unspecified)	7%	5%	1%	i	i
Cc1ccc(NC(=O)CSc2nnc3c(n2)[nH]c2ccccc23)cc1	-13%	-2%	-21%	i	i
Cc1ccc(C(=O)CCNc2ccc(Br)cc2)o1	?	nt	0%[9.22 µM]	i	i
Cc1c(Cl)cccc1NC(=O)CCN1CCN(CCO)CC1	2%	0%	-1%	i	i
Cc1cccc2cc(C#N)c(NCc3ccccc3)nc12	23µM*	19%	?	i	i
O=S1(=O)CCC(NC(=S)Nc2ccc3ccccc3c2)C1 (stereo unspecified)	-1%	?	-10%	i	i
CN(C)C(=O)c1cn(-c2ccccc2)nc1-c1cc2ccccc2o1	?	0%	10%	i	i
CC(=O)c1c(C)[nH]c(C(=O)NNC(=O)COc2cc(C)ccc2C(C)C)c1C	1%	5%	?	i	i
Fc1ccc(-c2csc3nnc(SCc4cccnc4)n23)cc1	1%	9%	-1%	i	i
O=C(COc1coc(CN2CCc3ccccc3C2)cc1=O)Nc1cccc([N+](=O)[O-])c1	?	-5%	-35%	i	i
Cn1c(SCc2ccc(Br)cc2)nc2ccccc2c1=O	21%	-22%	-8%	i	?
CN(C)CCCN1C(=O)c2cccc3c([N+](=O)[O-])ccc(c23)C1=O	5.8µM*	13µM*	5.8µM*	23µM*	?
NC(=O)CN1C(=O)C(=O)N(Cc2ccccc2Cl)C1=O	3%	-3%	-17%	i	i
SMILES	MCF10A rereplic	ELG1 repair inh	SW480 rerep	KB-3-1 cytotox	KB-V1 MDR tox
CN(c1cccc(NC(=O)CN(c2ccc(C34CC5CC(CC(C5)C3)C4)cc2)S(C)(=O)=O)c1)S(C)(=O)=O	5%	?	-4%	?	18µM*
O=C(Cn1ncn2cccc2c1=O)N1CCCCC1	-26%	-1%	-3%[9.22 µM]	i	i
COc1ccccc1Nc1nc(N)nc(-c2cc3ccccc3o2)n1	?	0%	?	i	?
COc1ccc(CCNC(=O)C(=O)NCC2CCCN2S(=O)(=O)c2ccc(OC)cc2)cc1 (stereo unspecified)	18%	21µM*	2%	i	?
FC(F)(F)c1cnc(Sc2nc3nccc(-c4ccc(Cl)cc4)n3n2)c(Cl)c1	3.3µM*	-1%	16µM*	i	i
O=C(CSc1nnnn1C1CC1)Nc1cc(S(=O)(=O)N2CCCC2)ccc1Cl	-3%	?	-9%	i	i
FC(F)(F)c1cccc(Cn2nnnc2-c2ccc(Cl)cc2)c1	7%	8%	-6%	?	15µM*
O=C(CN1CCN(Cc2ccc3c(c2)OCO3)CC1)N1c2ccccc2Sc2ccccc21	?	nt	4%	nt	nt
CCOC(=O)Cn1nnnc1CN(Cc1ccccc1)Cc1cc2cc(CC)ccc2[nH]c1=O	10µM*	-7%	?	i	i
O=[N+]([O-])c1cc(S(=O)(=O)N2CCCC2)ccc1NCCCN1CCOCC1	6%	1%	-2%	i	i
O=c1c(O)c(-c2ccccc2)oc2cc(O)cc(O)c12	?	13µM*	-1%	i	i
COc1ccc(CCNc2oc(Cc3ccccc3)nc2C#N)cc1OC	-3%	?	?	i	?
COc1ccc(-c2nnc(SCc3nnc(-c4ccccc4)o3)n2-c2ccccc2)cc1	16%	0%	-7%	i	?
Cc1cccn2cc(CSc3ccccc3N)nc12	3%	?	2%	i	13µM*
O=C(Nc1ccccn1)C1CCN(c2ncnc3c2nc2n3CCCCC2)CC1	-4%	2.6µM*	-6%	i	i
Cn1nnnc1Sc1ncnc2scc(-c3cccc(Br)c3)c12	?	13µM*	?	7.3µM*	18µM*
COc1ccc(CCNC(=O)c2cc(S(=O)(=O)N3CCOCC3)ccc2N2CCCC2)cc1OC	-1%	10%	-3%	i	i
Cc1ccc2c(c1)C(=O)C(=O)N2CC(=O)Nc1ccccc1NC(=O)c1ccccn1	13µM*	-11%	18µM*	?	i
Cc1ccnc(NC(=S)N2CCN(C)CC2)c1	nt	nt	nt	i	i
N=c1nc(N)nc2n1NC(c1ccc(F)cc1)=CS2	?	?	-1%	i	1.3µM*
C=CCn1c(SCC(=O)c2[nH]c(C)c(C(=O)OCC)c2C)nc2scc(-c3ccc(OC)cc3)c2c1=O	?	?	?	4.6µM*	?
O=[N+]([O-])c1cccc(N=Nc2ccc(O)cc2O)c1	?	nt	13µM*	?	i
Cc1nnc(SCC(=O)NC(C)(C)C)n1NCc1ccc(N(C)C)cc1	-17%	0%	-131%[1.84 µM]	i	i
O=C(/C=C/c1ccco1)Nc1ccc(-c2nc3ccccc3[nH]2)cc1	2.6µM*	?	?	?	i
Cc1ccccc1NS(=O)(=O)c1ccc(OCC(=O)NCC2CCCO2)cc1 (stereo unspecified)	-2%	10%	-3%	i	i
Cc1ccccc1NC(=O)Cc1nc(COC(=O)c2cc([N+](=O)[O-])ccc2NCCO)cs1	?	?	-7%	i	i
C[C@@H](C(=O)N1CCN(c2ccccc2)CC1)N1C(=O)C2CC=CCC2C1=O (stereo partly specified)	?	18%	-1%	i	i
